Experimental data as given in PubChem BioAssay (NCATS).
Inconclusive results are not listed.

test: qHTS Assay for Lipid Storage Modulators (AID 1519); conditions: Drosophila S3 cells, BODIPY lipid droplet/cell ratio, laser cytometry; measured here: cell count channel max response; cells loaded with oleic acid
How it was run: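 Cells seeded at 5,000 per well were treated with compounds over a concentration series and loaded with oleic acid (400 uM, as added). Lipid droplet fluorescence (488 nm excitation, 500-530 nm channel) was read by laser-scanning cytometry and normalized to 20 uM Triacsin C.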

In order of rising max response:
1. COc1ccc(Oc2ncc3nc(-c4ccc(Cl)cc4)c(=O)n(C[C@H]4CCCO4)c3n2)cc1  -25.3%
2. CN(C)c1ccc(-c2cc(Nc3ccc(F)cc3)ncn2)cc1  -11.3%
3. COc1ncc2nc(-c3cccs3)c(=O)n(CCc3ccccc3)c2n1  -3.52%
4. COc1cccc(Nc2ncc3nc(C)c(=O)n(C4CC4)c3n2)c1  -1.52%
5. CNc1nc(-c2ccc3c(c2)OCO3)nc2ccccc12  2.96%
6. CCNc1ncc2nc(-c3cccs3)c(=O)n(C)c2n1  3.66%
7. Cc1noc(C)c1-c1cc(NCc2cccnc2)ncn1  5.59%
8. Cc1noc(C)c1-c1nccc(N2CCOCC2)n1  6.28%
9. COCCn1c(=O)c(-c2cn(C)c3ccccc23)nc2cnc(N3CCOCC3)nc21  6.29%
10. COc1ncc2nc(-c3ccccc3)c(=O)n(-c3ccccc3)c2n1  10.3%
11. FC(F)(F)c1ccccc1-c1cc(NCc2ccccc2)ncn1  14.8%
12. COc1cccc(Cn2c(=O)c(C)nc3cnc(OC)nc32)c1  15.1%
13. COc1cccc(Cn2c(=O)cnc3cncnc32)c1  17.1%
14. COc1cccc(Cn2c(=O)c(-c3cc(F)cc(F)c3)nc3cnc(N(C)C)nc32)c1  19.9%
15. COCCn1c(=O)c(-c2cc(F)cc(F)c2)nc2cnc(N3CCOCC3)nc21  22.1%
16. Cn1c(=O)c(-c2ccc(Cl)cc2)nc2cnc(Nc3ccccc3)nc21  23.4%
17. Cc1nc2cncnc2n(C2CC2)c1=O  24%
18. CN(C)C(=O)c1ccc(-c2cc(NCc3cccnc3)ncn2)cc1  24.7%
19. Clc1ccccc1-c1ccc2ncnc(N3CCNCC3)c2c1  26.7%
